Structures are written as SMILES. Among all 300,000 compounds or so, about 2,700 (0.9%) were called active. The sample holds actives, similar compounds and a random draw of the others, so the mix is not that of the screen. Values without a mark were called inactive.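 Rule for the calls: active = mean inhibition of at least 30% with at least half of replicates also reaching 30%; inconclusive = no clear call, values can overlap the other calls; inactive = the rest.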

The experiment addresses Golgi-associated PDZ and coiled-coil motif-containing protein (Homo sapiens) (UniProt Q9HD26). Description: untagged CAL PDZ binding inhibitors, primary screen, biochemical, fluorescence polarization, HTS (AID 602252).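 Note: 0% = DMSO neutral control and 100% = excess unlabeled competitor peptide PRC23.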 The note with it: purified CAL PDZ, TMR-peptide fluorescence polarization, 1 h; at 24.9 µM; hits give high values. In general terms: In fluorescence polarisation assays a small probe gives low polarisation when free and higher when bound to something large.
As to `CCCc1cc(-c2n[nH]c(=S)n2Cc2ccccc2)cs1`, the inhibition – broadly, the relative decrease from the control value, in per cent – was -5.83%.
As for `N#CCCN1CCN(S(=O)(=O)c2ccc(S(=O)(=O)NC3CCCCC3)cc2)CC1`, the inhibition is 49.3% (active).
As to `N=c1c2c(-c3ccccc3)c(-c3ccccc3)oc2ncn1Cc1ccco1`, the inhibition was 4.45%.
Turning to `O=C(C[C@H]1C/C=C\C[C@@H](NC(=O)OCC2c3ccccc3-c3ccccc32)C(=O)O[C@@H](c2ccccc2)CNC1=O)N[C@H](CO)Cc1ccccc1`, the inhibition is 3.89%.
Regarding `CC(=O)Nc1ccc(NC(=S)NC(=O)c2ccc([N+](=O)[O-])c(C)c2)cc1`, the inhibition is -0.773%.
In the case of `Cc1cc(O)ccc1-c1cnc2ccccc2n1`, the inhibition is -0.904%.
Regarding `NC(=O)CSc1nnc(NC(=O)c2ccc3ccccc3c2)s1`, the inhibition was -4.05%.
To `COc1cccc(/C=C/c2ccc3ccccc3n2)c1OC(C)=O` belongs -0.936%; to `COc1ccccc1CC(NC(C)=O)C(=O)NC1CCN(C(=O)Nc2ccccc2Cl)CC1` (stereo not drawn), 78.3% (active).
As for `CC(C)[C@@H](C(=O)OCC(=O)c1ccc2c(c1)NC(=O)CO2)N1C(=O)c2ccccc2C1=O`, the inhibition is -3.95%.
The same measure for `CN(C)c1ccc(CSc2ccccc2)cc1`: -6.85%.
To `Cc1[nH]n(-c2ccc([N+](=O)[O-])cc2)c(=O)c1C=NCCN1CCN(C(=O)c2ccccc2F)CC1` belongs 51.8% (active).
As to `Cc1nc2ccc(NC(=O)c3cccc(S(=O)(=O)N4CCOCC4)c3)cc2s1`, the inhibition was -4.38%.
The same measure for `CCCC(O)(c1ccccc1)C(c1ccccc1)c1ccccn1` (stereo not drawn): -2.63%; for `CC1Cc2ccccc2N1S(=O)(=O)c1cccc(C(=O)NCC(c2ccco2)N2CCCC2)c1` (stereo not drawn): 1.18%; for `Cc1ccc(S(=O)(=O)N2CCN(C(=O)Cn3c(=O)cnc4ccccc43)CC2)c(C)c1`: -10.5%.
Regarding `COc1cc(/C=N/N2CCN(c3ccccc3)CC2)ccc1OC(C)=O`, the inhibition was 4.07%.
For the molecule `O=C(Cc1cccs1)N/N=C/c1ccc(OCc2ccccc2)cc1`, the inhibition is -1.99%.
To `O=C(O)c1ccc(S(=O)(=O)N2CCOCC2)o1` belongs 32.5% (active).
In the case of `CN(Cc1nc2ccc(F)cc2[nH]1)Cc1nc(CC2CC2)no1`, the inhibition is -5.2%.
As for `CCO[C@@H]1OC(C(=O)N2CCOCC2)=C[C@H](C)[C@H]1CCCO`, the inhibition is -0.99%.
Regarding `O=[N+]([O-])c1ccc(N/N=C/c2ccccc2)cc1`, the inhibition is 4.6%.
`C/C(=N/Nc1nc(-c2ccccc2)c(CC(=O)O)s1)c1ccccc1`: the inhibition is 2.17%.
As to `CCn1c(SCC(=O)Nc2ccc3c(c2)OCCO3)nnc1-c1ccncc1`, the inhibition was -1.31%.
With `COc1ccc(C(CNC(=O)c2cccnc2SC)N2CCOCC2)cc1` (stereo not drawn), the inhibition is -3.62%.
To `Cc1ccc2[nH]cc(CCNC(=O)c3ccc([N+](=O)[O-])cc3)c2c1` belongs -3.1%.
For `COc1cc(C(=O)OCc2cc(=O)n3ccsc3n2)ccc1OC(C)C`, the inhibition is -4.78%.
In the case of `O=C(c1cccnc1)N(Cc1ccccc1)C(=O)c1cccnc1`, the inhibition is -4.97%.
For the molecule `COc1ccccc1N1CCN(S(=O)(=O)c2ccc(Cl)cc2)CC1`, the inhibition was -4.05%.
To `COc1ccc(CC(=O)N[C@@H]2c3cc(OC)c(OC)cc3C[C@H]2OCc2ccccc2)cc1` belongs -0.172%; to `Cc1cc(-n2nc(C)cc2C)n2ncc(-c3ccccc3)c2n1`, -1.01%; to `COc1ccc(S(=O)(=O)Nc2ccc(O)c(Sc3nc4ccccc4s3)c2)cc1`, 40.1% (active).
As to `CN(O)C(=S)c1ccccc1`, the inhibition is -3.98%.
`COc1ccccc1C(=O)CSc1cccc[n+]1[O-]`: the inhibition is 1.87%.
The same measure for `COc1ccc(Nc2ncnc3sc(C)cc23)cc1`: 0.276%.
The same measure for `O=C(Nc1nnc(SCc2c(Cl)cccc2Cl)s1)c1cccc([N+](=O)[O-])c1`: 76.9% (active); for `O=C(CSc1nnc(CN2CCCC2)n1-c1ccc(F)cc1)c1ccc2c(c1)OCO2`: -2.04%; for `CCOc1ccc(-c2nc(C)sc2CC(=O)O)cc1`: -0.665%.
To `COc1ccccc1-n1nnnc1S(=O)(=O)Cc1ccc(Cl)cc1` belongs 95.3% (active); to `O=C(N[C@H]1C/C=C\C(c2ccc(F)cc2)N(Cc2ccccc2)C(=O)C1)OCC1c2ccccc2-c2ccccc21` (stereo partly drawn), -2.32%; to `CC(C)NC(=O)Nc1cccc2c1O[C@@H](CN(C)S(=O)(=O)c1ccc(F)cc1)[C@@H](C)CN([C@H](C)CO)C2=O`, -0.185%.
`CCOc1cc(C(=O)N(Cc2ccccc2)c2ccc(C)cc2)ccc1OCC(=O)N1CCOCC1`: the inhibition is -2.56%.
On to `Cc1ccccc1NC(=O)CCOc1ccccc1`, for which the inhibition is -3.86%.
In the case of `O=C(Nc1nnc(COc2ccccc2)s1)Nc1ccccc1F`, the inhibition is 1.97%.
Consider `COc1ccc(OCC(=O)N2CCN(C(=O)COc3ccccc3)CC2)cc1`, for which the inhibition is -1.31%.
As for `CCN(CC)C(=O)[C@H]1C[C@H](CC(=O)NCC23CC4CC(CC(C4)C2)C3)C(=O)N2CCc3c([nH]c4cc(CCC(=O)N(C)C)ccc34)[C@]12C`, the inhibition is -1.84%.
In the case of `CN1CCN(S(=O)(=O)c2ccc(N3CCN(c4ccccc4O)CC3)c([N+](=O)[O-])c2)CC1`, the inhibition was -6.2%.
In the case of `C=CCC[C@@H](Cc1ccc(F)cc1)C(=O)OC[C@@H](C)NC(=O)[C@H](CC=C)CC(=O)N(CCO)Cc1ccccc1`, the inhibition is 3.24%.
As for `O=[N+]([O-])c1cc(S(=O)(=O)NCCc2ccccn2)ccc1Cl`, the inhibition was 40.3% (active).
The same measure for `Cc1ccccc1NC(=O)NC1(C(=O)N2CCCC2)CCCCC1`: -0.684%; for `C=CCNC(=S)N1CCN(CCN=Cc2c(C)[nH]n(-c3ccc([N+](=O)[O-])cc3)c2=O)CC1`: -1.05%; for `C=CCOc1ccc(/C=C2/C(=O)ON=C2C)cc1OCC`: -3%.
For `CCN1CCN(CCNC(=O)c2ccc3c(c2)NC(=O)/C(=C\c2ccc(OC)c(OC)c2)S3)CC1`, the inhibition was 55.5% (active).
With `CCOc1ccc(C(=O)Nc2ccc(S(=O)(=O)Nc3cc(C)on3)cc2)cc1`, the inhibition is -5.22%.
As to `COC(=O)Cc1c(-c2[nH]c3ccccc3c2CC(=O)OC)[nH]c2ccccc12`, the inhibition is -2.69%.
In the case of `Cn1c(SCC(=O)Nc2ccc(Br)cc2F)nnc1-c1ccco1`, the inhibition was -0.672%.
The same measure for `Cc1cc(C)c(C#N)c(N2CCC(C(N)=O)CC2)n1`: 47.5% (active); for `CCOc1ccc(S(=O)(=O)Nc2nc3cc(OC)ccc3s2)cc1`: 1.2%; for `CCN(CC(=O)NCc1ccc(Cl)cc1)C(=O)c1c(C)noc1C`: -2.21%.
For `CN(Cc1ccccc1)C(=O)c1ccc(COc2ccccc2)cc1`, the inhibition was -2.72%.
The same measure for `COc1ccccc1-n1nnnc1SCC(=O)NC(=O)Cc1ccccc1`: 0.182%; for `Cc1ccc(C2(C)NC(=O)N(CC(=O)N3CC(=O)Nc4ccccc43)C2=O)cc1` (stereo not drawn): -3.12%.
Take `CN(C)C(=S)N=c1ssc(=S)n1Cc1ccco1`: the inhibition is -2.26%.
Regarding `Cc1cc(C)cc(C(=O)NCC(=O)OCC(=O)N2CCCCC2)c1`, the inhibition is -4.99%.
To `CCOc1ccc(NC(=O)CN(C)CC(=O)NC(C)c2ccccc2)cc1OCC` (stereo not drawn) belongs 39.5% (active); to `O=C(N[C@@H]1C/C=C\C[C@@H](CC(=O)N(CCO)Cc2ccccc2)C(=O)N[C@H](Cc2ccccc2)COC1=O)OCC1c2ccccc2-c2ccccc21`, 14.1%; to `CC(=O)OC1CCC2(C)C(=CCC3C4CC(=O)N(O)C(=O)C4(C)CCC32)C1` (stereo not drawn), -3.51%.
Consider `CCN(CC(=O)NCc1ccc(Cl)cc1)C(=O)CSc1ccccc1`, for which the inhibition is 62.6% (active).
As to `COc1cccc2c1C(=O)c1c(O)c3c(c(O)c1C2=O)CC(O)(C(C)=NNC(=O)c1ccc(Cl)c(Cl)c1)CC3OC1CC(N)C(O)C(C)O1` (stereo not drawn), the inhibition was -11.4%.
In the case of `CCOC(=O)c1ccccc1NC(=O)CSc1nc2c(sc(=S)n2CC)c(=O)[nH]1`, the inhibition is -5.33%.
As for `CC(C)N(C(=O)[C@H]1C[C@H](CC(=O)NC(C)(C)C)C(=O)N2CCc3c([nH]c4ccc(Cl)cc34)[C@]12C)C(C)C`, the inhibition was 1.76%.
For `O=C(NCCN1CCOC1=O)C1CCC(=O)N(CCc2ccc(Cl)cc2)C1` (stereo not drawn), the inhibition is -3.91%.
`Cn1c(CCC(=O)Nc2ccccc2F)nnc1SCC(=O)Nc1ccccc1Cl`: the inhibition is 63.9% (active).
For `COc1ccccc1N1CCN(/N=C/c2ccc(O)cc2O)CC1`, the inhibition is 77.6% (active).
The same measure for `O=C1CC2(CCCC2)C(=O)N1CN1CCN(S(=O)(=O)c2ccc(F)cc2F)CC1`: -4.29%; for `COc1cccc(CC(=O)Nc2nc(-c3ccc(OC)c(OC)c3)cs2)c1`: -0.162%; for `CCc1ccccc1NC(=O)c1ccc2c(c1)CCN2S(C)(=O)=O`: 40% (active).
As to `COc1ccc(CNC(=O)COc2ccccc2C(=O)c2cnn(-c3ccccc3)c2)cc1OC`, the inhibition was -9.89%.
For the molecule `O=C(CNC(=O)c1ccc(F)cc1)c1ccccc1`, the inhibition is -6.34%.
Take `Cc1cccc(C(=O)N[C@H](C(=O)NCc2cccs2)C(C)C)c1`: the inhibition is -0.924%.
As for `Cc1ncoc1C(=O)NCCC(c1ccccc1)c1ccccc1`, the inhibition is 56.7% (active).
Take `COc1cccc(/C=C2\SC(=N)N(c3ccc(F)cc3)C2=O)c1`: the inhibition is 161% (active).
For the molecule `O=C(Nc1ccc(N2CCOCC2)cc1)c1ccc(-c2ccccc2[N+](=O)[O-])o1`, the inhibition is -1.55%.
With `CC(CN1CCOCC1)OC(=O)c1ccc(Cl)cc1Cl` (stereo not drawn), the inhibition was -2.34%.
Turning to `C=CCOC(=O)N1CCC2CC1c1cc(-c3ccc(OC)cc3)ccc12` (stereo not drawn), the inhibition is -1.31%.
To `O=C(NC(=S)Nc1ccc(Br)cc1F)C1CCCCC1` belongs -6.68%; to `CN(C)S(=O)(=O)c1cccc(NC(=O)COc2ccc3ccccc3c2)c1`, -3.42%; to `CN(C(=O)c1cccc(NC(=O)Cc2ccc([N+](=O)[O-])cc2)c1)C1CCC1`, -2.37%.
Turning to `CSc1ccccc1NC(=O)c1ccc2c(c1)CCN2S(C)(=O)=O`, the inhibition is -1.36%.
`CCc1cccc(C)c1NC(=O)COC(=O)Cc1ccsc1`: the inhibition was 5.55%.
Consider `Cc1ccc(-c2cc(C(=O)N3CCc4ccccc4C3)no2)cc1`, for which the inhibition is 1.04%.
As to `CCN(C[C@H]1N[C@@](CC)(C(=O)OC)[C@H]2C(=O)N(Cc3ccccc3)C(=O)[C@@H]12)S(=O)(=O)c1ccc(C(F)(F)F)cc1`, the inhibition is -1.59%.
For the molecule `COC(=O)c1ccc(NCc2cc(O)ccc2O)cc1`, the inhibition was 0.712%.

The values above are taken from PubChem BioAssay AID602252 (Broad Institute, 2012).
